Inconclusive results are not listed. A call without a number means that no potency is given here. Calls of active or inactive are those of the source. Calls follow the shape of the dose curve; as a rule, active = well fitted inhibition curve with a large enough effect; inconclusive = small, poorly fitted or top-dose-only effect; inactive = flat fitted curve, though single readings scatter.
Molecular target: Calcium and integrin-binding protein 1 (Homo sapiens) (UniProt Q99828)
Assay: Primary qHTS for Identification of Calcium Integrin Binding Protein 1 (CIB1) Competitor (AID 1508620);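 also: GST tagged CIB1 binding a fluorescein labelled alphaIIb integrin peptide tracer; top concentration of the series differs between compounds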
Conditions: CIB1-GST / FITC-alphaIIb peptide fluorescence polarization; series mostly up to 114 µM
How it was run: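 Fluorescence polarization competition: CIB1-GST (1 uM final) preincubated with compound 15 min at room temperature, then FITC-labeled alphaIIb peptide (100 nM final) added for another 15 min. Polarization read at Ex 480/Em 540.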

Calcium and integrin-binding protein 1 (Homo sapiens), sequence (Q99828 whole entry, looked up): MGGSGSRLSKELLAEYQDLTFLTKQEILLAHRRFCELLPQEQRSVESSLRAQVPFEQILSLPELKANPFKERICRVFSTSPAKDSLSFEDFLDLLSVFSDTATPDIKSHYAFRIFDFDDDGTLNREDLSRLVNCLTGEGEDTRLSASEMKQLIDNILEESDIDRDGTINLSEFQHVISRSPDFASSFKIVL

Structure (SMILES)	Potency
Cc1cccc(-c2csc3ncnc(Sc4nnnn4C)c23)c1	inactive
COC(=O)c1ccccc1S(=O)(=O)Nc1cc(=O)c2ccccc2[nH]1	inactive
O=C(CNC(=O)c1cccc2ccccc12)OC(C(=O)Nc1cc(C(F)(F)F)ccc1Cl)c1ccccc1 (stereo not given)	inactive
Cc1ccc(NC(=O)c2cnn3c(-c4ccccc4)cc(C)nc23)cc1	inactive
CS(=O)(=O)N1CCN(c2nc(-c3ccc(Br)cc3)cs2)CC1	inactive
Cc1csc(CNc2ncnc3ccc(-c4ccc5c(c4)OCCO5)cc23)c1	inactive
Cc1cccc(CNc2ncnc3ccc(-c4ccc5c(c4)OCCO5)cc23)c1	inactive
Fc1ccc(-c2nnc(CCCCSc3nnc(-c4cccc5ccccc45)o3)o2)cc1	inactive
Cc1cc(N[S+](=O)([O-])c2ccc(NC(=O)Cc3ccc(Cl)nc3)cc2)no1	inactive
O=C1c2ccccc2C(=O)N1c1noc2ccccc12	inactive
COc1ccc(C2Nc3ccccc3C(=O)N2Cc2ccc(-c3ccccc3)cc2)cc1COc1ccc(NC(C)=O)cc1 (stereo not given)	inactive
CCOc1ccccc1-c1nnc2n1N=C(c1cccc(OC)c1)CS2	inactive
N#Cc1ccccc1CCc1nc2ncc(Br)cc2[nH]1	inactive
Nc1ccc(S(=O)(=O)N2CCN(S(=O)(=O)c3ccc4c(c3)OCCO4)CC2)cc1	inactive
Cc1csc(CNc2ncnc3ccc(-c4cccnc4)cc23)c1	inactive
Nc1cc(S(=O)(=O)N2CCN(S(=O)(=O)c3ccc4c(c3)OCCO4)CC2)ccn1	inactive
O=C(Nc1ccc(Cl)c(C(F)(F)F)c1)Nc1nnc(-c2cccnc2)s1	inactive
COc1cccc(-c2ccc(CNc3ccc(N4CCN(C(=O)OC(C)(C)C)CC4)cc3)o2)c1	inactive
Nc1ccc(S(=O)(=O)Nc2cccc3cccnc23)cc1	inactive
O=[N+]([O-])c1ccccc1S(=O)(=O)Nc1cccc2cccnc12	inactive

Structure (SMILES)	Potency
CC(C)c1ccccc1-c1ncc(N)c(NCc2ccc(-c3cccnc3)cc2)n1	inactive
COC(=O)c1ccccc1S(=O)(=O)Nc1ccc(OC)cc1	inactive
Cc1ccc(OCCn2c(CCNC(=O)c3ccc(Br)cc3)nc3ccccc32)cc1	inactive
CCCCN(C)C(=O)Cn1nc(-c2ccc(Cl)cc2)ccc1=O	inactive
O=C(N/C=C/c1ccccc1)c1cccc([S+](=O)([O-])Nc2ccccc2F)c1	inactive
Cc1cc(C)nc(NC(=S)N2CCN(c3ncccc3C(F)(F)F)CC2)c1	inactive
CCCCc1nnc(-c2cnn(C)c2N)n1CCCn1ccnc1	inactive
COc1ccc(C2c3c(ncn(CCCc4ccccc4)c3=N)Oc3ccc4ccccc4c32)cc1OC (stereo not given)	inactive
c1cc2c(cc1CNc1ccc(N3CCCCC3)cc1)OCO2	inactive
CC(=O)Nc1sc2c(c1-c1cccs1)CCNC2	inactive
COc1ccc(Cl)cc1S(=O)(=O)N1CCN(S(=O)(=O)c2ccc3c(c2)OCCO3)CC1	inactive
COCC(=O)NCCc1nc2ccccc2n1CCOc1ccc(C)cc1	inactive
O=C(Nc1ncc(Cc2cccc(C(F)(F)F)c2)s1)c1ccc(-c2cccc([N+](=O)[O-])c2)o1	inactive
CCOc1ccc(CCNC(=O)c2cc3ccccc3o2)cc1OCC	inactive
CCCCN(C)C(=O)Cn1nc(-c2ccc(F)cc2)ccc1=O	inactive
NC(=O)C1CCN(c2nc(-c3ccc(Cl)cc3)cs2)CC1	inactive
CC(C)CN1CC2=C(C1=O)C(c1ccccc1Cl)N=C(Nc1nc3ccccc3o1)N2 (stereo not given)	inactive
CC(C)(C)OC(=O)NCC(=O)NNC(=O)c1cc2ccccc2[nH]1	inactive
Cc1cc2c(s1)c1cnn(Cc3ccc(-c4ccccc4)cc3)c(=O)c1n2C	inactive
Cc1cc2c(s1)c1c(C)nn(Cc3ccc(F)cc3)c(=O)c1n2C	inactive
